Measured values as given in PubChem BioAssay (NCATS).
Results filed as inconclusive are left out. A number with no mark means an inactive call. Activity calls are given as the source filed them. The call rests on the fitted dose curve; in most records, active means well fitted activation curve with a large enough effect; inconclusive means small, poorly fitted or top-dose-only effect; inactive means no such curve, though single readings can be large or run the other way.

Molecular target: Cellular tumor antigen p53 (Homo sapiens) (UniProt P04637)
Test: Primary qHTS for small molecule compounds that upregulate eGFP-tagged delta133p53alpha (in N-terminal) cells. (AID 2060322); further: nearly all actives have a fitted effect of over 75% in size;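 on activation: cells pre-induced with doxycycline then dosed without doxycycline; series mostly up to about 56 µM; 0% = DMSO vehicle and 100% = reference activator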
Settings: NCI-H358 eGFP-delta133p53alpha fluorescence, 24 h; activation: hits give high values
Summary of the method: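 NCI-H358 cells pre-induced 24 h with 10 ng/ml doxycycline for eGFP-delta133p53alpha, plated dox-free and exposed 24 h at 37C to titrated compounds. Fixed, Hoechst-stained; gated GFP peak intensity by laser scanning cytometry, normalized to DMSO (0%) and 57.5 uM 5-azacytidine (100%).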
Potency means the concentration at half of the fitted maximal effect.

Cellular tumor antigen p53 (Homo sapiens), sequence (P04637 whole entry, looked up): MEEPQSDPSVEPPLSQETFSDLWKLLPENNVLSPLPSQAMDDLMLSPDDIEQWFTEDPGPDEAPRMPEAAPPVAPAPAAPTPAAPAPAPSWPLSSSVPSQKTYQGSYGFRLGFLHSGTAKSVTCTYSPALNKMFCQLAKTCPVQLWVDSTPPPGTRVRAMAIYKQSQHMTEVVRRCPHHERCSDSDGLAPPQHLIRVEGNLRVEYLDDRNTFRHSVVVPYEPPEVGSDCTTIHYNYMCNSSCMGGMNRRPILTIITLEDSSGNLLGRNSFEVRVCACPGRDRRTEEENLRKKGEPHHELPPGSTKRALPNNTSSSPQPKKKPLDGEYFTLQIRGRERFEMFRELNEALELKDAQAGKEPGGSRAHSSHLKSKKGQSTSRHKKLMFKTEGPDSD

| SMILES | activation [%] | Potency |
| --- | --- | --- |
| CC(C)n1c(/C=C/[C@@H](O)C[C@@H](O)CC(=O)O)c(-c2ccc(F)cc2)c2ccccc21 | -1.69 | – |
| CC=CCC(C)C(O)C1C(=O)NC(CC)C(=O)N(C)CC(=O)N(C)C(CC(C)C)C(=O)NC(C(C)C)C(=O)N(C)C(CC(C)C)C(=O)NC(C)C(=O)NC(C)C(=O)N(C)C(CC(C)C)C(=O)N(C)C(CC(C)C)C(=O)N(C)C(C(C)C)C(=O)N1C (configuration not stated) | -6.27 | – |
| CC1(C)CCC[C@@]2(C)[C@@H]1CC[C@@]1(C)OC(=O)C[C@H]21 | -11.9 | – |
| COc1c(C)c2c(c(O)c1CC=C(C)CCC(=O)OCCN1CCOCC1)C(=O)OC2 | 13.4 | – |
| CC(=O)O[C@H]1CC[C@@]2(C)C(=CC[C@@H]3[C@@H]2CC[C@]2(C)C(C(C)=O)=CC[C@@H]32)C1 | 4.18 | – |
| OC[C@H]1O[C@@H](O[C@H]2[C@@H](O)[C@@](O)(CO)O[C@@H]2CO)[C@H](O)[C@@H](O)[C@@H]1O | 0.771 | – |
| O=C(Oc1ccccc1C(=O)O)c1ccccc1O | -5.02 | – |
| Cc1nc2n(c(=O)c1CCN1CCC(C(=O)c3ccc(F)cc3)CC1)CCS2 | 23.2 | – |
| C1N2CN3CN1CN(C2)C3 | – | 27.6 µM (active) |
| CC1=C(C/C=C(\C)CCC[C@H](C)CCC[C@H](C)CCCC(C)C)C(=O)c2ccccc2C1=O | 18.6 | – |
| Nc1ccc(C(=O)Nc2ccccc2N)cc1 | -7.53 | – |
| CCCc1ncc(C[n+]2ccccc2C)c(N)n1 | 13.4 | – |
